Laboratory results published in PubChem BioAssay (NCATS).
Inconclusive results are not listed. Unmarked numbers belong to inactive results. Activity calls are given as the source filed them. Unless noted, calls come from the whole dose curve; as a rule, active = well fitted inhibition curve with a large enough effect; inconclusive = small, poorly fitted or top-dose-only effect; inactive = no such curve, though single readings can be large or run the other way.

Assays:
[1] = biological target: Rap guanine nucleotide exchange factor 4 (Homo sapiens) (UniProt Q8WZA2); assay: Confirmatory qHTS for antagonist of cAMP-regulated guanine nucleotide exchange factor 4 (EPAC2) (AID 1645885); note: potency is the fitted concentration of half-maximal effect; nearly all actives have a fitted effect of over 25% in size
[2] = qHTS Assay for Identification of Small Molecule Agonists for Hypoxia Response Element Signaling Pathway (AID 914; active = well fitted activation curve with a large enough effect in the signal ratio, with a control signal flat, not every such curve was filed as active; the % refers to the signal ratio; note: potency is the fitted concentration of half-maximal effect; for activation: % of control where 0% means no effect); settings: ME-180 (cervical carcinoma) HRE-bla reporter, beta-lactamase ratio, CoCl2, 17 h; activation: active compounds read high
Outline: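 HRE-bla ME-180 cells with beta-lactamase reporter under hypoxia response element, compounds with EC50 CoCl2 for 17 hours at 37 C. CCF4 substrate, 460nm/530nm emission ratio gave %Activity; AC50 from titration series.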

[3] = biological target: Cytochrome P450 2C9 (Homo sapiens) (UniProt P11712); assay: qHTS Assay for Inhibitors and Substrates of Cytochrome P450 2C9 (AID 883); note: nearly all actives have a fitted effect of over 60% in size; note: potency is the fitted concentration of half-maximal effect; for activity change, negative = inhibition: % is set by controls: 0 for no effect and ±100 for the full control effect
Outline: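 Human CYP2C9 (10nM) with Luciferin-H at 100uM (its KM) in 25mM KPO4; compound preincubated 10 min at 37C, then NADPH regeneration for 60 min at 37C. Luciferin read by luminescence after detection reagent; normalized to 57uM sulphaphenazole as full inhibition.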

[4] = biological target: Cytochrome P450 2D6 (Homo sapiens) (UniProt P10635); assay: qHTS Assay for Inhibitors and Substrates of Cytochrome P450 2D6 (AID 891); note: potency is the fitted concentration of half-maximal effect; nearly all actives have a fitted effect of over 60% in size
Outline: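 Luminescent read-out of luciferin formed by 5 nM human CYP2D6 demethylating 30 uM Luciferin-ME EGE (Km level) over 60 min at room temperature after NADPH regeneration addition. Data normalized to full inhibition by 1.43 uM quinidine.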

[5] = biological target: Cytochrome P450 2C19 (Homo sapiens) (UniProt P33261); assay: qHTS Assay for Inhibitors and Substrates of Cytochrome P450 2C19 (AID 899); note: % is set by controls: 0 for no effect and ±100 for the full control effect; nearly all actives have a fitted effect of over 60% in size
Outline: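 5 nM human CYP2C19 with 10uM Luciferin-H EGE (at KM) in 50mM KPO4, compound preincubated 10 min at 37C, then NADPH regeneration for 60 min at 37C. Luciferin read by luminescence after detection reagent; normalized to 57uM ketoconazole as full inhibition.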

Sequence of Cytochrome P450 2C9 (Homo sapiens) (P11712 whole entry, looked up): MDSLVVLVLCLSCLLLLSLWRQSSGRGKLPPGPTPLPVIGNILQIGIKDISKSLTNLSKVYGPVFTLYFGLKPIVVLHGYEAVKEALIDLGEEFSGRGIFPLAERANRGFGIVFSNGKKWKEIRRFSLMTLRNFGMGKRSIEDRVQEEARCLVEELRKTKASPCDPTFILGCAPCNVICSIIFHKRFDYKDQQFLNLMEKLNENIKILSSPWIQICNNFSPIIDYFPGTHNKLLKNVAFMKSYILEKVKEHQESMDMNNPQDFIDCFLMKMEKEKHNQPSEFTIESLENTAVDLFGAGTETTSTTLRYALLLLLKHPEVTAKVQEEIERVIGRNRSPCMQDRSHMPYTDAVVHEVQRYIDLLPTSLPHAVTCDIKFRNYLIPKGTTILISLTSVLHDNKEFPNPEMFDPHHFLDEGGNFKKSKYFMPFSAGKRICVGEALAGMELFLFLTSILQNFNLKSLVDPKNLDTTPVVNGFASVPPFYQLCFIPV
Sequence of Cytochrome P450 2D6 (Homo sapiens) (P10635 whole entry, looked up): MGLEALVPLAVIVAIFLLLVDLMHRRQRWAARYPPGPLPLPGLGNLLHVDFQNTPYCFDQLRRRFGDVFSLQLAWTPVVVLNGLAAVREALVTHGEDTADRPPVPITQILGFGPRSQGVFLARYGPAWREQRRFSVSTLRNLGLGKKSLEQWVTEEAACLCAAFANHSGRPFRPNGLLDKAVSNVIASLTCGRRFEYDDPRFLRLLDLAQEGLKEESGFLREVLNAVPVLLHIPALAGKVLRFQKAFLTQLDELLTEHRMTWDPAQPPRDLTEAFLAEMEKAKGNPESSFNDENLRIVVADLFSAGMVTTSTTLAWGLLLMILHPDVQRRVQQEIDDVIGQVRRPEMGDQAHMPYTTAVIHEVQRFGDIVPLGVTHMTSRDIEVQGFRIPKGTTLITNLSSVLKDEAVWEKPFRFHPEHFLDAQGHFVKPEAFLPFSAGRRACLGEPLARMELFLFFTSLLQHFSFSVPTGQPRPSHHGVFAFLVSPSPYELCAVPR
Sequence of Rap guanine nucleotide exchange factor 4 (Homo sapiens) (Q8WZA2 whole entry, looked up): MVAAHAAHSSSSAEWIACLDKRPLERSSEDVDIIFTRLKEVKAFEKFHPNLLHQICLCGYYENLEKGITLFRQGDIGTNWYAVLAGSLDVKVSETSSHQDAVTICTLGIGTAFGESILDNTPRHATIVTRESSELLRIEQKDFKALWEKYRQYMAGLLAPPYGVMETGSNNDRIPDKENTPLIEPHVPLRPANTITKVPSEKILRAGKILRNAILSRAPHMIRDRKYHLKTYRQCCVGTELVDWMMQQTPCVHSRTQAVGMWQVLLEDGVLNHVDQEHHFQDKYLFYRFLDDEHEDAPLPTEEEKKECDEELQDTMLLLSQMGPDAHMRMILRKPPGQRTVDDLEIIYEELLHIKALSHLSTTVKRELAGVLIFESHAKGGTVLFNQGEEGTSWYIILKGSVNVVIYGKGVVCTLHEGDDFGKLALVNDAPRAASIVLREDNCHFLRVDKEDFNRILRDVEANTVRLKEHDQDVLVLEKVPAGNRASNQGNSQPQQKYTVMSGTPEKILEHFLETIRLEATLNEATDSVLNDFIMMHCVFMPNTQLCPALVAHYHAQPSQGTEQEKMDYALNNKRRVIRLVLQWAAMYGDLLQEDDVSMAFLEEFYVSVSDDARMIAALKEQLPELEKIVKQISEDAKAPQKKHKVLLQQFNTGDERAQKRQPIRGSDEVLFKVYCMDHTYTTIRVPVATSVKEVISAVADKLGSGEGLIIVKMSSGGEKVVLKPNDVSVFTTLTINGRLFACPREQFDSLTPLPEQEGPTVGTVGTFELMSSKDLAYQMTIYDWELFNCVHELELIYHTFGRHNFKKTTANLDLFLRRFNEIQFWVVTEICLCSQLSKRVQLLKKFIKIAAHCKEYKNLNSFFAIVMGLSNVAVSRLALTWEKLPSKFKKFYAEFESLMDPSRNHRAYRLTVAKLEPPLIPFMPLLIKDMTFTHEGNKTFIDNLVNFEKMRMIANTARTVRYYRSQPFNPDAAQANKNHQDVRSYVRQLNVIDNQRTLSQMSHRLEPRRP
Sequence of Cytochrome P450 2C19 (Homo sapiens) (P33261 whole entry, looked up): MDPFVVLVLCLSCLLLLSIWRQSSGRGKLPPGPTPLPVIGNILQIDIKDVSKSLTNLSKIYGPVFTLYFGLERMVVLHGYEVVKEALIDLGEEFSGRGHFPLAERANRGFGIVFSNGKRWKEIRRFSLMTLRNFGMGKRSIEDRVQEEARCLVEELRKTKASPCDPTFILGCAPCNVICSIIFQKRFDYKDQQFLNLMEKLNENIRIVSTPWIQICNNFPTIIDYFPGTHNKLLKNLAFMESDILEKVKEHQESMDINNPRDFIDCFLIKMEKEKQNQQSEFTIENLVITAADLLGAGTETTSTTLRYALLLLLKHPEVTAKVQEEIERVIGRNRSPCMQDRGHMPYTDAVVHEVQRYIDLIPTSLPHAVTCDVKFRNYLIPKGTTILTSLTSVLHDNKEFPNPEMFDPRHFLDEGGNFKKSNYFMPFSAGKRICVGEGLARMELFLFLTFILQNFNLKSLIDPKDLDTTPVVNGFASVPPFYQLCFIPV

CCC(=O)OC1CCC2C3CCc4cc(O)ccc4C3CC[C@]12C (stereo partly specified)
Potency [1]: 49.4 µM (active)

Clc1ccccc1-c1cncnc1NCCN1CCOCC1
Potency [2]: 3.16 µM (active)

COCCn1c(=O)c(-c2cccs2)nc2cnc(N3CCN(C)CC3)nc21
Potency [2]: 2.51 µM (active)

CN1CCN(c2ncc3nc(-c4cc(F)cc(F)c4)c(=O)n(CCC#N)c3n2)CC1
Potency [2]: 3.16 µM (active)

COc1cccc(Cn2c(=O)c(-c3ccccc3)nc3cnc(N4CCN(C)CC4)nc32)c1
Potency [2]: 3.16 µM (active)

CN1CCN(c2ncncc2-c2ccccc2Cl)CC1
activation [2]: 4.87%

COCCn1c(=O)c(-c2ccc(OC)cc2)nc2cnc(N3CCN(C)CC3)nc21
Potency [2]: 3.16 µM (active)

COc1cccc(Cn2c(=O)c(-c3cc(F)cc(F)c3)nc3cnc(N4CCNCC4)nc32)c1
Potency [3]: 7.94 µM (active)

CN(C)Cc1ccccc1-c1cc(NCc2cccs2)ncn1
Potency [4]: 2 µM (active)

CN1CCN(c2ncncc2-c2ccoc2)CC1
Potency [5]: inactive

CN1CCN(c2ncc3nc(-c4ccccc4)c(=O)n(C4CC4)c3n2)CC1
Potency [2]: 3.98 µM (active)

O=c1c(-c2ccc(F)cc2)nc2cnc(N3CCNCC3)nc2n1Cc1cccs1
Potency [2]: 2.51 µM (active)

COc1ccccc1CNc1ncnc2ccc(-c3ccccc3OC)cc12
Potency [3]: 0.794 µM (active)

Cc1ccccc1-c1nc(N2CCOCC2)c2ccccc2n1
activity change, negative = inhibition [3]: 14.3% [at 2.29 µM] | activation [2]: 11%

COc1ccccc1-c1ccc2ncnc(NC3CC3)c2c1
activation [2]: 27.8%
